Consider 16 molecules from PubChem BioAssay.

The nature of assay [1]: anti-His antibody binders, primary screen, artefact control for SMM control protein annotation, biochemical, small-molecule microarray, 635 nm fluorescence (AID 1128).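 Note: score merges feature fluorescence with signal-to-noise for each printed compound spot.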 The settings on record: anti-His Alexa647 antibody binding, higher = more signal.
The subject of assay [2] is Human papillomavirus type 1a E7 protein (residues 1-88). Kind of assay: HPV1a E7 small-molecule binders, primary screen, biochemical, small-molecule microarray, residues 1-88, 635 nm (AID 1129). The settings on record: small-molecule microarray binding, fluorescence 635 nm; higher = more signal.
The target in assay [3] is Focal adhesion kinase 1 (Homo sapiens) (UniProt Q05397). Kind of assay: small-molecule microarray binders of FAK, primary screen, biochemical, 635/667 nm fluorescence, BSA, DTT (AID 1130).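 Note: composite of spot emission at 667 nm and signal to noise over triplicate slides.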 The settings on record: PTK2 binding, 635 nm fluorescence, higher = more signal.
Assay [4] relates to Fibrinogen (Alexa647-labelled). The assay is described as follows: fibrinogen binders on compound microarrays, profiling panel, artefact control for SMM control-protein annotation, biochemical, small-molecule microarray, 635/667 nm fluorescence (AID 1131).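 Note: z-score merges 667 nm fluorescence with per-spot signal-to-noise over triplicate slides.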 The settings on record: fibrinogen-A647 binding fluorescence, higher = more signal.
For assay [5], the target named is Follistatin (Homo sapiens) (UniProt P19883). The assay is described as follows: follistatin binders on small-molecule microarrays, primary screen, biochemical, small-molecule microarray, 635/667 nm fluorescence (AID 1132). The settings on record: FST binding, 635 nm fluorescence, higher = more signal.
Assay [6] concerns the target Fibroblast growth factor 2 (Homo sapiens) (UniProt P09038). The assay is described as follows: FGF2 binders on small-molecule microarrays, primary screen, biochemical, small-molecule microarray, 635/667 nm fluorescence (AID 1133). The settings on record: small-molecule microarray binding, FGF2, fluorescence 635/667; higher = more signal.
The nature of assay [7]: mitochondrial membrane potential change in A549 cells, profiling panel, cell-based, JC-1 fluorescence, basal, 24 h, 100 nL (AID 1138).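 Note: A549 lung adenocarcinoma cells under basal conditions with no added stimulus; test concentration not given here.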 The settings on record: higher = more signal.
For assay [8], the system named is Lefty1. Kind of assay: Lefty1 binders on small-molecule microarrays, primary screen, biochemical, small-molecule microarray, 635/667 nm fluorescence (AID 1139). The settings on record: small-molecule microarray binding, fluorescence 635/667; higher = more signal.
Assay [9] has as its system wheat germ agglutinin (Triticum aestivum), Alexa647-labelled. The assay is described as follows: wheat germ agglutinin binders on compound microarrays, profiling panel, artefact control for SMM control-protein annotation, biochemical, small-molecule microarray, 635/667 nm fluorescence (AID 1140).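 Note: score merges 667 nm feature emission with signal to noise over triplicate slides.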 The settings on record: WGA-A647 binding, 635 nm fluorescence, higher = more signal.

Assay [10] has as its target Luciferin 4-monooxygenase (Photinus pyralis) (UniProt P08659). Kind of assay: firefly luciferase enzyme inhibitors, primary screen, biochemical, luminescence, purified enzyme, 2006 set (AID 1141).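 Note: cell-free assay with purified firefly luciferase at 100 ng per well in PBS; test concentration not given here.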 The settings on record: SteadyGlo luminescence, 30 min, higher = more signal, called active from +8 up or from −8 down.

SMILES strings stand for the structures. Calls of active or inactive are those of the source.

Chain of Focal adhesion kinase 1 (Homo sapiens) (Q05397 whole entry, looked up): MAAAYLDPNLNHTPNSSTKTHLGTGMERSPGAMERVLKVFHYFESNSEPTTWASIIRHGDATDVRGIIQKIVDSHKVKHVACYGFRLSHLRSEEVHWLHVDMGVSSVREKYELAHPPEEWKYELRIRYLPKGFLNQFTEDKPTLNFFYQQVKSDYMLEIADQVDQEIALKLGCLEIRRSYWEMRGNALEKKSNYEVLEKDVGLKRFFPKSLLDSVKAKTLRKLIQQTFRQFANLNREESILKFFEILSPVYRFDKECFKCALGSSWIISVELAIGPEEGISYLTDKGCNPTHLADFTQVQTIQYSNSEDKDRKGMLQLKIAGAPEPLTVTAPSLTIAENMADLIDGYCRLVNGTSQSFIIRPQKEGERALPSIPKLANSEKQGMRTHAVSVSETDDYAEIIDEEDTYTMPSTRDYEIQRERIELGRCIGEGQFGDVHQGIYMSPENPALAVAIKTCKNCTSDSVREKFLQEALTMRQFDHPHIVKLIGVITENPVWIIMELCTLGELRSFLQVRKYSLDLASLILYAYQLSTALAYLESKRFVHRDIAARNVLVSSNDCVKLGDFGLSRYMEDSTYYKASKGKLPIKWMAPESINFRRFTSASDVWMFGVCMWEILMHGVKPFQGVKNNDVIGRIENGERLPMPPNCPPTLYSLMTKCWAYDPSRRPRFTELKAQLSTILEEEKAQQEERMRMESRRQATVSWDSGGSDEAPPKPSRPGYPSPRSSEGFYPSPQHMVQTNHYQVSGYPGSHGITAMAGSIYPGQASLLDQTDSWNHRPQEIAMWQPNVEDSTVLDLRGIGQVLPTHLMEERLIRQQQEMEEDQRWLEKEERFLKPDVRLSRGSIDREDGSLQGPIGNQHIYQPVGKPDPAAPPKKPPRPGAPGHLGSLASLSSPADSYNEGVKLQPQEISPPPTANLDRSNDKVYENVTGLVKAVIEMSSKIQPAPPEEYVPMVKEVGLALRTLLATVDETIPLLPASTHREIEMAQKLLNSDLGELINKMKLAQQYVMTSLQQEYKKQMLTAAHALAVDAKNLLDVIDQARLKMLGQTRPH
Chain of Fibroblast growth factor 2 (Homo sapiens) (P09038 whole entry, looked up): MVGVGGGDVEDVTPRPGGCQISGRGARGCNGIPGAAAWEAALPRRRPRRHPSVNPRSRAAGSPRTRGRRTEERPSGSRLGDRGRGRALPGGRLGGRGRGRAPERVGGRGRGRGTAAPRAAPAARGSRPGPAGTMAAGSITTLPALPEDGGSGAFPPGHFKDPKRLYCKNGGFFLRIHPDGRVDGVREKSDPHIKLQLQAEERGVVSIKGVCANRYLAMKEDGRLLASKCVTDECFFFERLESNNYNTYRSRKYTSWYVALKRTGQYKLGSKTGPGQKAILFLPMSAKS
Chain of Luciferin 4-monooxygenase (Photinus pyralis) (P08659 whole entry, looked up): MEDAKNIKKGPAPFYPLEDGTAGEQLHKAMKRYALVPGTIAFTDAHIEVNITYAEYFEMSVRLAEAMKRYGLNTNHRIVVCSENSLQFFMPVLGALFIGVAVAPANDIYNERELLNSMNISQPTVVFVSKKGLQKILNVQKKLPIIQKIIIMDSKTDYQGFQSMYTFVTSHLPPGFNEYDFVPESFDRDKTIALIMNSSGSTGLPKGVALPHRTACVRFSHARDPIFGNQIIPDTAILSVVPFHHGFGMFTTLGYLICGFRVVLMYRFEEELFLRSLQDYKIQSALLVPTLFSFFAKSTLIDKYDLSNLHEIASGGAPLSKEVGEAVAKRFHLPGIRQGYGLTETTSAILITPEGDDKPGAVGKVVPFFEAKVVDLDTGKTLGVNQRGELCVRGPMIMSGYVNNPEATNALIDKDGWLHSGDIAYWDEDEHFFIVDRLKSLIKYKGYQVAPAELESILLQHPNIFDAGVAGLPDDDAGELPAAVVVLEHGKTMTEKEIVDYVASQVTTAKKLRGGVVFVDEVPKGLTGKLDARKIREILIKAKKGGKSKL
Chain of Follistatin (Homo sapiens) (P19883 whole entry, looked up): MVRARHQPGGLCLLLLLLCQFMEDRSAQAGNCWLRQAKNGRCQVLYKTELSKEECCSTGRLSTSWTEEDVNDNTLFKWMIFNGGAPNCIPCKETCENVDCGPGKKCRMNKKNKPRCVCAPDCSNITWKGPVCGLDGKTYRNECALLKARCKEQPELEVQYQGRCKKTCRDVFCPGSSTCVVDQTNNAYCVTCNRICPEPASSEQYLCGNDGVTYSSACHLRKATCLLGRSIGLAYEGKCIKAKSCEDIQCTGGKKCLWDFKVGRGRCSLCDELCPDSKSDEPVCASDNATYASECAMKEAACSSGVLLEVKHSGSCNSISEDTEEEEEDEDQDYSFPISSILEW

In the case of `COC(=O)C(CC#Cc1ccc2c(c1)[C@]1(C(=O)N2)[C@H](c2ccc(O)cc2)N2[C@H](c3ccccc3)[C@H](c3ccccc3)OC(=O)[C@H]2[C@@H]1C(=O)N1CCCCCCC1)C(=O)OC`, the composite z-score is 0.792 in assay [1]; 1.23 in assay [2]; 1.47 in [3]; 0.945 in assay [4]; 1.43 in [5]; 1.4 in assay [6]. Besides, the composite z-score in [8] worked out at 0.966; in [9], 1.35. Further, the z-score is 1.21 in [7] and -1.99 (inactive) in assay [10].

On to `COc1cc(NN2C(C(O)c3cc(OC)c(OC)c(OC)c3)C=CC3C(=O)N(c4ccccc4)C(=O)C32)cc(OC)c1OC` (stereo not given), for which the composite z-score is 1.41 in assay [1]; 1.27 in assay [2]; 0.6 in assay [3]; 1.04 in assay [4]; 1.28 in assay [5]; 1.56 in [6]. For the same molecule, the figures for the composite z-score in assay [8] and in [9] were 0.133 and 0.848, respectively. Also, the figures for the z-score in [7] and in assay [10] were -0.609 and -0.771 (inactive), respectively.

On to `CC(C)(C)OC(=O)CC[C@]1(C(=O)N2CCCCC2)COC(c2ccc(OCCCO)cc2)=N1`, for which the composite z-score was 2.11 in assay [1]; 1.23 in [2]; 0.857 in [3]; 1 in assay [4]; 0.778 in [5]; -0.0857 in [6]. Also, the composite z-score in assay [8] was 0.197; in assay [9], 1.12. For the same molecule, the figures for the z-score in [7] and in assay [10] were -0.29 and -0.3 (inactive), respectively.

With `C=C(C(=O)CC[C@@H](OC(=O)c1ccccc1-c1ccccc1C(=O)O)c1ccccc1OCCO)C(C)C`, the composite z-score is -0.186 in assay [1]; 1.23 in assay [2]; 0.183 in [3]; 0.532 in [4]; 1.46 in assay [5]; 1.77 in [6]. The composite z-score in [8] came out at 1.58; in assay [9], 0.109. Further, the figures for the z-score in assay [7] and in [10] were -0.0391 and -0.679 (inactive), respectively.

Take `O=C(O)[C@H]1C[C@H]2C(=O)N[C@@H](Cc3ccccc3)C(=O)N2[C@H]1c1cccc(OCCO)c1`: the composite z-score was 1.7 in assay [1]; -0.0006 in [2]; -0.167 in assay [3]; 0.472 in assay [4]; 1.43 in assay [5]; 1.44 in assay [6]. In addition, the composite z-score in [8] is 1.33; in [9] it was 0.568. The z-score in assay [7] was 0.706; in [10], -0.832 (inactive).

In the case of `COc1ccc([Si](C)(C)[C@H]2[C@H](CC(=O)N3CCC[C@H]3CO)O[C@@]3(C(=O)N(Cc4ccc(N5CCC5=O)cc4)c4ccccc43)[C@@H]2C)cc1`, the composite z-score in assay [1] was determined as 1.54; in assay [2], 1.19; in assay [3] it was 0.559; in [4] it was 0.898; in [5], 1.35; in [6], 1.73. For the same molecule, the values for the composite z-score in assay [8] and in [9] were 1.56 and 0.211, respectively. Moreover, the z-score in assay [7] was 1.51; in [10] it was -0.509 (inactive).

`CN(C)CCCC[C@@H]1NC(=O)[C@@H]2C[C@H](C(=O)O)[C@H](c3cccc(OCCO)c3)N2C1=O`: the composite z-score was 1.22 in assay [1]; -0.544 in assay [2]; -0.335 in [3]; 0.438 in assay [4]; 0.072 in assay [5]; 1.17 in [6]. Also, the composite z-score is -0.528 in assay [8] and -0.138 in [9]. Besides, the values for the z-score in [7] and in [10] were 0.0092 and -0.836 (inactive), respectively.

For `CCOC(=O)C1=CC[C@@H](c2ccccc2)N(S(=O)(=O)c2ccc(C)cc2)[C@H]1C=Cc1ccccc1`, the composite z-score was 0.906 in assay [1]; 0.943 in assay [2]; 0.289 in assay [3]; -0.181 in assay [4]; -0.28 in assay [5]; -0.463 in assay [6]. For the same molecule, the composite z-score in [8] was -0.584; in assay [9], 0.152. The z-score is 2.17 in assay [7] and 1.45 (inactive) in [10].

For the molecule `COCCOC(=O)N1C(=O)[C@@]2(c3cc(C#CCC(C(=O)OC)C(=O)OC)ccc31)[C@H](C(=O)NC[C@H](O)c1ccccc1)[C@H]1C(=O)O[C@H](c3ccccc3)[C@H](c3ccccc3)N1[C@@H]2c1ccc(O)cc1`, the composite z-score in assay [1] is 2.58; in [2], 1.17; in assay [3], 0.983; in [4] it was -0.6; in assay [5], 0.22; in [6], 0.501. Further, the composite z-score in assay [8] worked out at 0.464; in [9], 1.02. Further, the z-score in assay [7] was -0.464; in [10], -0.296 (inactive).

For the molecule `COc1ccc([Si](C)(C)[C@@H]2[C@@H](CC(=O)N3Cc4ccccc4C[C@H]3CO)O[C@]3(C(=O)N(c4ccccc4)c4ccccc43)[C@H]2C)cc1`, the composite z-score amounted to 2.39 in assay [1]; 0.957 in [2]; 0.983 in assay [3]; 0.813 in assay [4]; 1.36 in assay [5]; 1.46 in assay [6]. Further, the results for the composite z-score in assay [8] and in [9] were 1.04 and 1.53, respectively. Moreover, the z-score was 0.277 in assay [7] and 0.348 (inactive) in [10].

`C=CCC(OC(C)=O)[C@@H]1[C@@H](N(Cc2ccc(-c3cccc(C(F)(F)F)c3)o2)C(=O)c2cccc3ccccc23)c2cc(OCCCO)ccc2N1C(=O)Cc1ccc(OC)cc1` (stereo not given in full): the composite z-score in [1] was -0.0466; in [2], -1.02; in assay [3] it was -0.104; in [4] it was -0.765; in [5] it was 0.998; in [6], -0.0117. Besides, the results for the composite z-score in assay [8] and in [9] were 0.229 and 0.0854, respectively. Besides, the values for the z-score in assay [7] and in assay [10] were -0.465 and 0.638 (inactive), respectively.

`C=C(COC)/C(=C/C[C@@H](OC(=O)c1ccncc1)c1ccccc1OCCO)c1cc(C(=O)OC)ccc1OC`: the composite z-score in assay [1] is -1.25; in [2], -0.975; in [3], -0.478; in assay [4], -1.5; in assay [5] it was 0.249; in assay [6], -0.203. Besides, the composite z-score is -0.247 in [8] and -1.12 in [9]. Also, the z-score is 2.02 in assay [7] and -2.4 (inactive) in assay [10].

Consider `C=C(/C(=C/C[C@@H](OC(=O)c1ccncc1)c1cccc(OCCO)c1)c1cnc2ccccc2c1)C(C)C`, for which the composite z-score in assay [1] was found to be 0.787; in [2], 1.09; in assay [3], 0.329; in [4] it was 0.807; in assay [5], 1.42; in assay [6], 2.01. The composite z-score in assay [8] came to 1.2; in [9], 1.29. In addition, the results for the z-score in assay [7] and in assay [10] were 1.02 and -1.47 (inactive), respectively.

For the molecule `C=C[C@@H](OC)[C@H](OC(=O)Nc1ccc(SC)cc1)c1ccc(OCCO)cc1`, the composite z-score came out at 2.02 in assay [1]; 0.815 in assay [2]; 0.317 in assay [3]; 0.951 in assay [4]; 1.17 in assay [5]; 0.377 in assay [6]. Further, the composite z-score turned out to be 0.545 in assay [8] and 0.653 in assay [9]. In addition, the values for the z-score in assay [7] and in assay [10] were -1.48 and -2.25 (inactive), respectively.

`CCCNC(=O)[C@@]1(C)c2ccccc2C(=O)N(Cc2ccccc2)[C@H]1c1ccc(CO)cc1`: the composite z-score is 1.8 in assay [1]; 0.0323 in [2]; 1.28 in assay [3]; -0.872 in [4]; -0.571 in assay [5]; -0.258 in assay [6]. In addition, the composite z-score in [8] was -0.975; in assay [9] it was -0.231. For the same molecule, the results for the z-score in assay [7] and in [10] were 1.03 and -1.18 (inactive), respectively.

On to `O=C1C2C=CC(C(O)c3ccc4c(c3)OCO4)N(Nc3ccccc3)C2C(=O)N1c1ccccc1` (stereo not given), for which the composite z-score is 0.496 in [1]; 1.21 in assay [2]; 0.617 in assay [3]; 0.979 in [4]; 1.03 in assay [5]; -0.337 in assay [6]. The composite z-score in assay [8] worked out at 0.153; in [9], 0.942. In addition, the z-score in assay [7] is 0.279; in assay [10], 0.465 (inactive).
